Measurements reported in PubChem BioAssay AID743093 (The Scripps Research Institute Molecular Screening Center, 2013).
About 100 (0.067%) of roughly 150,000 compounds were called active.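 The calls were made as follows: active = inhibition above the mean plus 3 SD of compounds within the control limits, set per campaign (cut at about 38% in these data); inactive = the rest.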 The entries come from a sample that favours actives as a whole.

assay: reduced ATP in mature Plasmodium gametocytes – ATP luminescence, HTS, primary screen (AID 743093);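 also: 0% = DMSO wells and 100% = medium only without gametocytes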; conditions: P. falciparum stage V gametocytes, 24 h, at 10.9 µM, active compounds read high

Structure (SMILES)	inhibition
CN1CCN(c2ccc(S(=O)(=O)N3CCOCC3)cc2NC(=O)CCc2ccccc2)CC1	-2.86% (inactive)
COc1ccc(NC(=O)c2cc(-c3ccc(C)cc3)on2)cc1	-2.96% (inactive)
O=C(c1ccco1)N1CCN(CCOc2ccccc2)CC1	-1.67% (inactive)
Cc1c(CN2CC[C@@H](N3CCN(c4ccccn4)CC3)[C@H](O)C2)[nH]c2ccc(F)cc12	-10.1% (inactive)
O=S(=O)(c1cccc(C(F)(F)F)c1)N1CCN(c2cnccn2)CC1	-34.2% (inactive)
COC(=O)C1(CCSC)NC(c2ccc(OC)cc2OC)C2C(=O)N(c3cccc(C(C)=O)c3)C(=O)C21 (stereo unspecified)	15.8% (inactive)
CCC(C(=O)NCCC(C)C)N(Cc1ccccc1Cl)C(=O)c1snc(C(N)=O)c1N (stereo unspecified)	-26.1% (inactive)
CC1=CC(C)(C)NC(=S)N1NC(=O)c1ccccc1Cl	-21.8% (inactive)
CCc1nc(N2CCN(C(C)=O)CC2)c2c3c(sc2n1)CCCC3	-2.91% (inactive)
CC(C)c1cc(CN2CCOCC2)cc(C(C)C)c1O	-5.85% (inactive)
CCC1=NN2C(=N)/C(=C/c3cc(C)n(-c4ccccc4)c3C)C(=O)N=C2S1	20.8% (inactive)
CC(=O)NS(=O)(=O)c1ccc2c(c1)Cc1cc(S(=O)(=O)NC(C)=O)ccc1-2	-9.24% (inactive)
COc1ccc(-c2cc3ncccc3cn2)cc1	-25% (inactive)
Cc1ccc(S(=O)(=O)NCCCn2ccnc2)cc1C(=O)NC(C)C	2.4% (inactive)
O=C(CN1CCCCCC1)Nc1ccc(Br)cc1[N+](=O)[O-]	-7.18% (inactive)
COc1ccc(-c2sc3ccc(OC)cc3c2C#Cc2ccccn2)cc1	11.6% (inactive)
CCOC(=O)c1sc(/N=C/C2=C(O)CC(C)(C)CC2=O)c(C(=O)OCC)c1C	22.4% (inactive)
Cc1ccc(S(=O)(=O)N2CCN(C)CC2)cc1	-1.33% (inactive)
COc1ccc(CN(Cc2ccc(OC)cc2)C(=O)c2cccs2)cc1	2.88% (inactive)
COc1ccc(Cc2cc(-c3ccc(F)cc3)n[nH]c2=O)cc1	-14.6% (inactive)
COc1cc(OC)cc(-c2c(C#Cc3ccsc3)c3cc(-c4ccc(SC)cc4)ccc3n2C)c1	3.56% (inactive)
O=C(CC(c1ccccc1)c1cc(Cl)ccc1O)NCCN1CCOCC1 (stereo unspecified)	-8.49% (inactive)
FC(F)(F)c1ccc2c3n(nc2c1)CCN=C3c1ccc(Cl)cc1	6.57% (inactive)
N=c1n(CCc2ccccc2)c2ccccc2n1Cc1ccccc1F	59.9% (active)

Structure (SMILES)	inhibition
Cc1cccc(C(=O)N2CCC(c3nc4ccccc4s3)CC2)c1	13% (inactive)
O=[N+]([O-])c1ccccc1/C=C/CN1CCCC(CO)C1 (stereo unspecified)	-16.5% (inactive)
Nc1cc(N)nc(SCc2cccc(F)c2)n1	-27.3% (inactive)
Cn1c(=O)c2c(-c3cccc(Br)c3)c(C#N)c(N)nc2n(C)c1=O	-18.2% (inactive)
Cc1cccc(NC(=O)CCN2CC(C)CC(C)C2)c1 (stereo unspecified)	-2.59% (inactive)
O=C(Nc1cccc(S(=O)(=O)NC2=NCCC2)c1)C1CCCCC1	-1.09% (inactive)
O=C(O)c1ccccc1NC(=O)c1ccccc1-c1ccccc1C(=O)O	-11.4% (inactive)
COc1ccccc1-c1oc2ccccc2c1C#CCCCCO	7.1% (inactive)
CCc1nnc(NS(=O)(=O)c2ccc(NC(=O)c3cccc(OC(F)(F)C(F)F)c3)cc2)s1	-3.99% (inactive)
CCOCCn1[nH]c2ccccc2c1=O	-10.4% (inactive)
CCOC(=O)[C@H]1[C@H]2COc3ccccc3[C@@H]2N2C(=O)CN(Cc3ccccc3)C(=O)[C@@]12C	-1.62% (inactive)
CCOC(=O)CSc1nc(C)c(Oc2ccc(Cl)cc2Cl)c(=O)[nH]1	-4.17% (inactive)
COc1ccc(CNC(=O)C2CCCC2)cc1	-3.19% (inactive)
COc1ccc(NC(=O)C2=NNC(=O)CC2)cc1S(=O)(=O)N1CCCCC1	3.13% (inactive)
Cc1cccc(NC(=O)C(C)SCc2ccccc2)c1 (stereo unspecified)	-2.36% (inactive)
CC(C)NC(=O)/C(C#N)=C\c1ccc(N(C)C)c(Br)c1	7.74% (inactive)
CCOc1cc(/C=C2\C(=N)N3N=C(C)SC3=NC2=O)ccc1OCCOc1ccccc1	-11.6% (inactive)
Cc1cccc(NC(=O)COC(=O)CCc2ccccc2)c1C	-7.45% (inactive)
O=C(c1ccco1)N1CCN(c2cccc(Cl)c2)CC1	4.74% (inactive)
Cc1ccc2c(O)c(Cc3ccccc3)c(=O)[nH]c2n1	-11.8% (inactive)
COc1ccc2ccn(C)c2c1	3.29% (inactive)
COc1ccc(NC(=O)C2C3CCC(O3)C2C(=O)O)cc1OC (stereo unspecified)	7.46% (inactive)
CC(=O)Nc1ccc(NC(=O)CSc2nnnn2-c2ccccc2F)cc1	-3.76% (inactive)
COc1ccccc1-n1c(SCC(=O)O)nc2sc3c(c2c1=O)CCC3	-0.96% (inactive)

Structure (SMILES)	inhibition
Cc1nnc(C)c2c(C)n(N)c(C)c12	-1.23% (inactive)
CCOc1cc(C)ccc1OCc1nnc(SCC(=O)Nc2cccc(C(=O)O)c2)n1-c1ccccc1	15.6% (inactive)
CC(=O)C(C)n1cnc2scc(-c3ccc(C)cc3)c2c1=O (stereo unspecified)	13.9% (inactive)
Cn1cc(CN2CCC(C(O)CCc3ccccc3)CC2)c(-c2ccccc2F)n1 (stereo unspecified)	9.2% (inactive)
CCOC(=O)c1c(C)[nH]c2c1-c1ccccc1C(=O)C2=O	50.2% (active)
O=C(c1ccc(F)cc1)n1cc(C(=S)N2CCOCC2)c2ccccc21	0.53% (inactive)
O=C(Cc1c(F)cccc1Cl)Nc1ncc([N+](=O)[O-])s1	39.5% (active)
CC(=O)Nc1ccc(Oc2ccc3c(c2)C(=O)NC3=O)cc1	10.6% (inactive)
COc1ccc(CCNC(=O)Cc2ccc(C)cc2)cc1OC	-9.83% (inactive)
O=Cc1c(NCCCN2CCCC2=O)c2ccccc2[nH]c1=O	-5.27% (inactive)
CCCc1ccc(OCCNC(=O)c2ccccc2Br)cc1	17.8% (inactive)
O=C1CC(=O)Nc2cc(S(=O)(=O)N3CCN(c4cccc(C(F)(F)F)c4)CC3)ccc2N1	38.8% (active)
COc1ccccc1-n1cn[nH]c1=S	2.72% (inactive)
Cc1cc(-c2n[nH]c(=S)n2/N=C/c2ccco2)n[nH]1	9.38% (inactive)
CN(Cc1ccccc1)C(=O)c1ccc(COc2ccccc2)cc1	-8.25% (inactive)
O=C(NC(=O)N1CCSCC1)c1c(Cl)cccc1Cl	-10.9% (inactive)
O=S(=O)(c1ccc(Cl)cc1)N1CCCN(c2ccc(C(F)(F)F)cn2)CC1	-9.4% (inactive)
CCOC(=O)C1=C(c2ccc(OC)cc2)C(=O)c2ccccc2C1=O	-27.7% (inactive)
CC(C)CC(CCc1ccccc1)OS(N)(=O)=O (stereo unspecified)	-58.7% (inactive)
C/C(=C/c1ccccc1)C(=O)N1CCN(c2ccccc2)CC1	5.72% (inactive)
CCOc1ccc(-n2c(SCC(N)=O)nnc2-c2ccco2)cc1	-6.2% (inactive)
Cc1ccc(-c2ccnc3[nH]n(-c4ccccc4)c(=O)c23)cc1	-20.9% (inactive)
O=C(CNc1ccc(F)cc1F)NC(=O)NCc1ccco1	-14.3% (inactive)
COc1cc(OC)cc(-c2c(-c3cccs3)c3cc(-c4ccc(OC)nc4)ccc3n2C)c1	-3.15% (inactive)

Structure (SMILES)	inhibition
COc1ccccc1C(=O)Nc1ccc(Nc2ccccc2)cc1	-11.9% (inactive)
Cn1c(Nc2cccc(Cl)c2)nc2ccccc21	-9.18% (inactive)
CCCNC(=O)CSc1nc(Cc2ccccc2)nc2ccccc12	-0.29% (inactive)
COC(=O)C1(C)NC(c2ccc(F)cc2)C2C(=O)N(c3ccccc3)C(=O)C21 (stereo unspecified)	-19.3% (inactive)
O=[N+]([O-])c1ccc(NC(=S)N2CCN(c3ccccn3)CC2)cc1	3.29% (inactive)
O=C(O)c1ccccc1C(=O)Nc1nc(-c2ccccc2)cs1	3.62% (inactive)
COc1ccc(OC)c(C(=O)NC(CC(N)=O)c2ccc(N3CCC(N4CCCCC4)CC3)c([N+](=O)[O-])c2)c1 (stereo unspecified)	0.29% (inactive)
CCNC(=O)CCc1nc(-c2ccc(C)cc2)no1	-1.21% (inactive)
CSc1ccc(S(=O)(=O)N2CCC(C(=O)NCCc3ccccc3)CC2)cc1	-3.09% (inactive)
COc1ccc(S(=O)(=O)NCCCc2ccccc2)cc1	-6.3% (inactive)
COc1cc2c(cc1OC)C(c1ccccc1Br)NC(=O)C2 (stereo unspecified)	1.27% (inactive)
Cc1ccc(S(=O)(=O)Nc2nc(C)cc(N/N=C/c3ccc(O)cc3)n2)cc1	42.5% (active)
O=C(Cc1ccc(Br)cc1)NCCc1ccccc1	15.4% (inactive)
Cc1cc(C)n(-c2nc(O)cc(=O)[nH]2)n1	9.58% (inactive)
O=C(N[C@@H]1C/C=C\C[C@@H](CC(=O)N(CCO)Cc2ccccc2)C(=O)N[C@H](Cc2ccccc2)COC1=O)OCC1c2ccccc2-c2ccccc21	-0.76% (inactive)
O=C(Nc1nnc(CCN2CCCCC2)s1)c1cccc(Cl)c1	7.08% (inactive)
CC(=O)Cn1cnc2c(cnn2-c2ccccc2)c1=O	2.17% (inactive)
COc1cc(OC)c(C(=S)N2CCCC2)cc1OC	-6.55% (inactive)
CCOC(=O)C1(Cc2ccccc2C)CCCN(S(C)(=O)=O)C1 (stereo unspecified)	-3.76% (inactive)
CC(C)(C)OC(=O)Nc1ccc([C@@H](NC(=O)OC(C)(C)C)C(=O)OC(C)(C)C)cc1	-5.54% (inactive)
Cc1ccc(S(=O)(=O)N2CCN(c3ccccc3)CC2)cc1C	0.96% (inactive)
CCn1c(SCC(=O)N/N=C/c2ccncc2)nc2ccccc21	-15.2% (inactive)
Clc1ccc(C[n+]2cc(-c3ccccc3)n3c2CCC3)cc1	1.51% (inactive)
O=C1C(=O)N(CCCO)C(c2ccccc2)/C1=C(\O)c1ccc(Br)cc1 (stereo unspecified)	2.05% (inactive)
